The entries come from a sample that favours hits as a whole.
Shiga toxin inh = inhibitors of Shiga toxin in Vero cells. 290,000 tested, 9.2% active. AID 2315. inhibition, % at 38.7 µM. Vero cells, Shiga toxin protein synthesis inhibition reporter; in the data active = inhibition mostly above about 28%, no sharp cut-off; inactive = mostly below about 43%; also: 0% is about no effect
Vaccinia Venus = vaccinia inhibition (Venus reporter) | Vaccinia virus Venus reporter expression, fluorescence | Potency, µM (series often up to 36.5 µM), for inactives: top-dose activity change, negative = inhibition, actives largely listed as inhibitors | 330,000 tested, 0.46% active | AID 720580; calls by dose curve; tested in A549 cells; also: potency is read from the fitted curve at half-maximal effect; % is scaled to controls: 0 for no effect and ±100 for the full control effect; nearly all actives have a fitted effect of over 30% in size
CHX counter = affects cycloheximide protein synthesis inhibition readout, counter-screen. max response, %. 300,000 tested, 12% active. cell reporter, cycloheximide protein synthesis inhibition counterscreen. AID 2314; in the data active = max response mostly above about 13%, no sharp cut-off; inactive = mostly below about 14%; also: read at 38.3 µM for the half of the compounds with a filed dose; 0% is about no effect
Marburg entry inh = inhibitors of Marburg virus binding or cell entry; Marburg virus pseudotyped entry inhibition, cell reporter; AID 540276; 300,000 tested, 1.8% active; Potency, µM (doses to about 37.8 µM), without a hit: top-dose activity change, negative = inhibition, most hits filed as inhibitors; calls by dose curve; tested in HEK293 cells; also: potency is read from the fitted curve at half-maximal effect; % is scaled to controls: 0 for no effect and ±100 for the full control effect
LASV entry inh = inhibitors of Lassa virus binding or cell entry. Lassa virus pseudotype entry inhibition, cell reporter. Potency, µM (series often up to 37.9 µM), for inactives: at the top dose activity change, negative = inhibition, most hits filed as inhibitors. 300,000 tested, 1.2% active; calls by dose curve; tested in HEK293 cells; also: potency is read from the fitted curve at half-maximal effect; % is scaled to controls: 0 for no effect and ±100 for the full control effect; nearly all actives have a fitted effect of over 50% in size
Vaccinia mCherry = inhibitors of vaccinia virus infection (mCherry reporter signal); Vaccinia virus mCherry reporter infection, fluorescence; Potency, µM (series often up to 36.5 µM), inactives show at the top dose activity change, negative = inhibition, usual class: inhibitors; 310,000 tested, 0.63% active; AID 720579; calls by dose curve; tested in A549 cells; also: potency is read from the fitted curve at half-maximal effect; % is scaled to controls: 0 for no effect and ±100 for the full control effect; nearly all actives have a fitted effect of over 35% in size
Starred values were filed as active, the others as inactive; i = inactive; ? = inconclusive; · = no result shown; ! = a repeat was not active; [ ] = remark or other dose.

SMILES	Shiga toxin inh	Vaccinia Venus	CHX counter	Marburg entry inh	LASV entry inh	Vaccinia mCherry
Oc1ccccc1C=NN1CCCCCC1	·	-4%	·	-1%	?	-13%
CCCCCn1c(=N)n(CC(O)COc2cccc(C)c2)c2ccccc21 (stereo unspecified)	·	10µM*	·	?	?	10µM*
O=C(NNC1=NCCCCC1)Nc1ccc(Cl)cc1	23	-17%	23*	0%[46.1 µM]	19%	-16%
Cc1ccc(-c2n[nH]c3c2C(c2cccs2)N(c2ccc(Cl)cc2)C3=O)cc1 (stereo unspecified)	·	-23%	·	?	?	?
COc1ccc(-c2nc3ccccc3s2)cc1NC(=O)c1cccc([N+](=O)[O-])c1C	·	-14%	·	?	1%[46.1 µM]	-16%
CN(C)c1ccc(/C=C/C=C2/SC(=S)N(c3ccccc3)C2=O)cc1	88*	i	33*	-3%	-1%	443%
CCc1ccc(/C=N/N2CCN(c3ccccn3)CC2)cc1	68*	·	37*	·	·	·
O=C(NC(=S)Nc1ccc2nc[nH]c2c1)c1ccccc1	50*	-13%	22*	0%[46.1 µM]	?	i
COc1ccc(-c2cc3ccc(OCC(C)=O)cc3oc2=O)cc1OC	27*	·	25*	·	·	·
Cc1ccc(-n2c(C)c(C)c3c(NCCCO)ncnc32)cc1	120*	?	45*	?	?	-20%
CCOC(=O)N1CCN(C(=O)COC(=O)c2ccc([N+](=O)[O-])cc2Cl)CC1	·	-1%	·	-11%[46.1 µM]	?	?
CCOc1cc(N2CCOCC2)c(OCC)cc1NC(=O)c1cc(-c2ccco2)nc2ccccc12	10	-12%	-1	16µM*	?	-11%
C=C(C)c1cccc(C(C)(C)NC(=O)Nc2ccc(OC)nc2)c1	-4	-24%	3	23%[46.1 µM]	?	-16%
C=CCN(c1ccc(C(=O)Nc2ccc(C)c(C)c2)cc1)S(C)(=O)=O	36	-27%	19*	?	4%	-27%
COc1ccc(/C=C2\CN(Cc3ccccc3)C/C(=C\c3ccc(OC)cc3)C2=O)cc1	-5	-9%	-4	?	7.9µM*	-14%
Cc1cccc(CNC(=O)c2cnn(-c3nccc(-c4cccs4)n3)c2C2CC2)n1	·	-4%	·	·	·	-11%
COCCNC(=O)Cn1nc(Cc2ccncc2)c2ccccc2c1=O	-16	7%	-2	1%[46.1 µM]	27%[46.1 µM]	i
CC1=C(Br)C2=C(CC1)NC(=O)/C2=N\N1C(=O)C2CCCCC2C1=O (stereo unspecified)	·	·	·	-18%	·	·
Cc1cccnc1Nc1nc(-c2ccc(O)cc2)cs1	157*	-5%	50*	?	-29%	i
COc1ccc2nc(Nc3nc(CSc4nc5ccccc5[nH]4)cc(=O)[nH]3)nc(C)c2c1	-9	?	-5	11µM*	?	?
CCOc1ccc(S(=O)(=O)N/N=C\c2ccc3c(c2)OCO3)cc1	-7	-1%	0	-5%	?	-6%
CCC(=O)Nc1ccc(-c2nnc(SCc3ccccc3)n2C)cc1	·	-26%	·	·	·	-15%
O=C(N/N=C/c1ccccn1)c1cc(-c2ccc(Br)s2)[nH]n1	-7	-29%	-6	?	·	-28%
CCc1ccc(-c2nn(CC(=O)NC3CCCC3)c3c2cnc2ccc(F)cc23)cc1	·	10%	·	·	-1%[46.1 µM]	1%
Cc1cccc2[nH]c(-c3ccc(NC(=O)c4ccco4)cc3)nc12	126*	?	32*	?	?	?
SMILES	Shiga toxin inh	Vaccinia Venus	CHX counter	Marburg entry inh	LASV entry inh	Vaccinia mCherry
CCN(C(=O)CSc1nc(-c2ccccc2)no1)c1cccc(C)c1	·	?	·	-26%[46.1 µM]	0%[46.1 µM]	2.8µM*
Cc1ccc(-c2nc3ccc(Cl)cc3n2OC(=O)N(C)C)cc1	124*	?	36	?	-5%	?
COc1ccc(CNC(=O)[C@H](C)NC(=O)C2CCN(S(=O)(=O)c3ccc(F)cc3)CC2)cc1	12	·	2	·	·	·
CCOC(=O)Cc1csc(NC(=O)c2ccoc2C)n1	84*	·	29*	15%	9%	·
CC(C)N(Cc1nccn1C)C(=O)C1CCC(=O)N(CCc2ccccc2)C1 (stereo unspecified)	·	1%	·	·	·	i
Cc1ccc(S(=O)(=O)NCCc2cn3c(C)csc3n2)cc1	·	2%	·	·	4%[46.1 µM]	-10%
Fc1cccc(Cn2ccc(-c3ccc4c(c3)OCO4)n2)c1	99*	·	57*	?	?	·
CC1Cc2ccccc2N1C(=O)COC(=O)c1ccco1 (stereo unspecified)	·	-16%	·	·	·	-1%
Cc1nccn1Cc1ccccc1	15	-2%	1	·	·	i
O=C(Nc1ccc(Cl)c(S(=O)(=O)N2CCOCC2)c1)c1ccc(OCC2CCCO2)cc1 (stereo unspecified)	2	-11%	25	2.2µM*	?	i
COC1=C(Nc2ccc(O)cc2)C(=O)c2ccccc2C1=O	77*	16µM*	28*	?	?	14µM*
CSc1ccc(C(=O)C2CCCN(C(=O)CCCn3cncn3)C2)cc1 (stereo unspecified)	38	·	11*	·	·	·
COc1cccc(-c2nnc3n(Cc4ccc(F)cc4)c(=O)c4ccccc4n23)c1	·	5%	·	1%[46.1 µM]	26%[46.1 µM]	-9%
NC(=O)[C@@H]1CCCN1C(=O)CCN1Cc2ccccc2OC(c2ccccc2F)C1 (stereo partly specified)	·	-7%	·	·	·	-11%
CCN(c1cccc(C)c1)S(=O)(=O)c1ccc2[nH]cc(C(=O)NCCCOC)c(=O)c2c1	·	-15%	·	·	-16%[46.1 µM]	-20%
CCCCN(c1ccccc1)c1ncnc2c1cnn2-c1cccc(C)c1	·	-2%	·	·	15%[46.1 µM]	-16%
CS(=O)(=O)c1cnc2c(-c3ccc(F)cc3)cnn2c1N	61*	·	58*	5%	6%	·
CSc1ccccc1NC(=O)c1cnccn1	22	·	21*	6%	-2%	·
CC/C=C1/N=C2C(=O)N(C)C(=O)N=C2N(C)N1	·	2.2µM*	·	·	·	1.8µM*
S=C1NC2(CCCCC2)Nc2ccccc21	33	·	16*	·	·	·
O=C(CCCn1c(=O)c2sccc2n(Cc2cccc(Cl)c2)c1=O)NCc1ccc2c(c1)OCO2	·	-9%	·	?	?	-13%
COc1ccc(-c2cc(C(F)(F)F)nc(S(C)(=O)=O)n2)cc1	-15	?	-1	13µM*!	23µM*	?
CCc1cc2c(s1)c1cnn(Cc3ccccc3F)c(=O)c1n2C	17	·	10	·	·	·

Compound activity (PubChem)
